Source: PubChem BioAssay (NCATS)
“And” between values parts separate entries of the source, which are not always exact repeats. Equal values may be shown once. Inconclusive results are not listed. Where a call stands in place of a potency, no number is given. The source made the active and inactive calls. Calls follow the shape of the dose curve; as a rule, active = well fitted cell-killing curve with a large enough effect; inconclusive = small, poorly fitted or top-dose-only effect, or effect the other way; inactive = no such curve, though single readings can be large or run the other way.

Legend:
[1] = Viability qHTS for spleen associated tyrosine kinase inhibitor (SYKi) naive MV4-11 cells (AID 1963823); also: nearly all actives have a fitted effect of over 40% in size
Method in brief: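 qHTS, SYK inhibitor-naive MV4-11; 500 cells/well; 72 hr compound exposure, 37 C; CellTiter-Glo added, 10 min RT; luminescence read.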

[2] = Viability qHTS for spleen associated tyrosine kinase inhibitor (SYKi) drug resistant MV4-11 cells (AID 1963824); also: nearly all actives have a fitted effect of over 35% in size
Method in brief: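 CellTiter-Glo luminescence, read 10 min after reagent addition, reports viability after a 72 hr compound exposure. Cells are an MV4-11 line made resistant to SYK inhibition, seeded at 500 per well onto compound-containing plates.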
Potency is read from the fitted curve at half-maximal effect.

Row | SMILES | Potency [1] | Potency [2] | viability (% of control) [1] | viability, % of control [2]
1 | COc1cc([C@H]2OC[C@]3(OC(C)=O)[C@@H](c4ccc(O[C@@H]5O[C@H](CO)[C@@H](O)[C@H](O)[C@H]5O)c(OC)c4)OC[C@H]23)ccc1O | inactive | inactive | – | –
2 | COc1cc(C(=O)O)ccc1OC1OC(CO)C(O)C(O)C1O (configuration not stated) | inactive | inactive | – | –
3 | CCC[C@@H]1C[C@@H](C(=O)N[C@H](C(C)Cl)[C@H]2O[C@H](SC)[C@H](O)[C@@H](O)[C@H]2O)N(C)C1 (some centres not stated) | inactive | inactive | – | –
4 | COC(=O)C1=COC(O[C@@H]2O[C@H](CO)[C@@H](O)[C@H](O)[C@H]2O)/C(=C\COC(=O)c2ccc(OC3OC(CO)C(O)C(O)C3O)c(OC)c2)C1CC(=O)OCCc1ccc(O)cc1 (some centres not stated) | – | – | 83.5% [at 9.25 µM] (inactive) | 105% [at 9.25 µM] (inactive)
5 | CCC(C)C(=O)OC[C@H]1O[C@H](O[C@H]2O[C@H](CO)[C@@H](O)[C@H](O)[C@H]2O)[C@H](O)[C@@H](O)[C@@H]1O (some centres not stated) | inactive | inactive | – | –
6 | C[C@H]1[C@@H](O)[C@H](O)C2[C@]3(C)C([C@@H](O)[C@H]4OC(=O)[C@@H]1[C@@]24C)[C@](C)(O)C=C[C@H]3O[C@@H]1O[C@H](CO)[C@@H](O)[C@H](O)[C@H]1O (some centres not stated) | inactive | inactive | – | –
7 | CN1CCN(Cc2ccc(NC(=O)Cc3ccc(Oc4cc(NC(=O)C5CC5)ncn4)cc3)cc2C(F)(F)F)CC1 | inactive | inactive | – | –
8 | COC(=O)C1=COC(OC2OC(CO)C(O)C(O)C2O)C2C(COC(=O)/C=C/c3ccc(O)cc3)C(O)C(O)C12 (configuration not stated) | inactive | inactive | – | –
9 | O=C(/C=C/c1ccc(O)cc1)OC[C@H]1O[C@H](O[C@@]2(CO)O[C@@H](CO)[C@H](O)[C@H]2O)[C@H](O)[C@@H](O)[C@@H]1O | inactive | inactive | – | –
10 | O=C(OCCN1CCOCC1)c1cccnc1Nc1cccc(C(F)(F)F)c1 | inactive | inactive | – | –
11 | N[C@@]1(C(=O)O)CC[C@H]2[C@H](C(=O)O)[C@H]21 | inactive | inactive | – | –
12 | CC(C)n1nc(-c2ccc(NC(=O)Nc3cccc(C(F)(F)F)c3)cc2)c2c(N)ncnc21 | inactive | inactive | – | –
13 | CC(CCc1ccccn1)(CCc1ccccn1)C(=O)c1ccccc1 | inactive | inactive | – | –
14 | CC(C)Oc1ccc(-c2nc(-c3cccc4c3CCC4NCCC(=O)O)no2)cc1C#N (configuration not stated) | inactive | inactive | – | –
15 | CCNC(=O)Nc1ccc(-c2nc3c(c(N4CCOC[C@H]4C)n2)CCN(C2COC2)C3)cc1 | 461 nM (active) | 0.82 µM (active) | – | –
16 | CC(C)C(C)C(O)C1CC23CC(=O)C4(O)C(=C2CCC3C1C)C=CC1(O)CC(O)CCC14C (configuration not stated) | inactive | 7.09 µM (active) | – | –
17 | C=C1C[C@]23C[C@H]1CC[C@H]2C1=C[C@H]2OC(=O)[C@@](C)([C@H]1[C@@H]3C(=O)O)[C@H]2O | inactive | inactive | – | –
18 | O=C(Nc1cccc(Nc2cc(Nc3cccc(C(F)(F)F)c3)ncn2)c1)C1CC1 | 164 nM (active) | 0.259 µM (active) | – | –
19 | C/C=C/C1=CC2=C(CO1)C(=O)C(C)(O)C(OC(=O)c1c(C)cc(OC)cc1O)C2 (configuration not stated) | 6400 nM (active) | 4.04 µM (active) | – | –
20 | CC1(C)CC2C(O)c3cocc3CC(C)(O)C2C1 (configuration not stated) | inactive | inactive | – | –
21 | CC/C=C\CCO[C@@H]1O[C@H](CO)[C@@H](O)[C@H](O)[C@H]1O | inactive | inactive | – | –
22 | Cc1ncc(NC(=O)c2ccc(CN3CCN(C)CC3)c(C(F)(F)F)c2)cc1Nc1nccc(-c2cccnc2)n1 | 920 nM (active) and 1.66 µM (active) | 2.06 µM (active) and 3.32 µM (active) | – | –
23 | CC(=O)O[C@H]1[C@@H](O)[C@H](O[C@H]2[C@@H]3C=CO[C@@H](O[C@H]4O[C@@H](CO)[C@H](O)[C@@H](O)[C@@H]4O)[C@@H]3[C@@]3(CO)O[C@@H]23)O[C@@H](C)[C@@H]1OC(=O)/C=C/c1ccccc1 | inactive | inactive | – | –
24 | CC1=C(C)C(=O)OC(C(C)C2CCC3C4C5OC5C5(O)CC(OC6OC(CO)C(OC7OC(C)C(O)C(O)C7O)C(O)C6O)CC(O)C5(C)C4CCC23C)C1 (configuration not stated) | inactive | inactive | – | –
25 | CC(C)CC(c1c(O)c(C=O)c(O)c(C=O)c1O)C1CCC(C)(O)C2CC(C(C)(C)O)CCC12C (configuration not stated) | inactive | inactive | – | –
26 | Nc1nc(OC(c2ccc(-c3cccc(F)c3)cc2)C(F)(F)F)cc(-c2ccc(C[C@H](N)C(=O)O)cc2)n1 (some centres not stated) | 18600 nM (active) | 18.6 µM (active) | – | –
